This note sets out measurements from PubChem BioAssay AID463173 (ICCB-Longwood Screening Facility, Harvard Medical School, 2010).

The campaign covered roughly 52,000 compounds. About 4,300 (8.3%) were called active. Rule as the data show it: active = survival mostly below about 52% (no sharp cut-off); inactive = mostly above about 56%. Many of the other results were omitted from the sample, so actives are more common in it than they were.

This assay concerns DeltatarO mutant. Briefly: growth inhibition of S. aureus wild type versus tarO mutant, primary screen, teichoic acid synthesis inhibitors, RN4220, OD600 (AID 463173). To be noted: OD600, 18 h, hits give low values, screened at 18.75 µg/mL (by protocol).
Consider `CC(C)CCNC(=O)Cn1c(-c2cccs2)cc2cc(F)ccc21`, for which the survival is 94% (inactive). Regarding `COc1cccc(C2=CC(c3cc(Br)ccc3F)n3nnnc3N2)c1` (centres undefined), the survival is -2% (active). With `COC(=O)CSc1nc(-c2ccc(F)cc2)cc(C(F)(F)F)n1` the figure was 126% (inactive); with `CCc1ccc(OCC(=O)N(Cc2ccc(C)cc2)Cc2ccco2)cc1`, 91% (inactive); with `O=C(Cc1cccs1)Nc1ccccc1`, 70% (inactive). Regarding `COc1cccc(-c2ncnn2-c2sc3c(c2C#N)CCCCC3)c1OC`, the survival is 86% (inactive). Consider `CCOC(=O)c1c(NC(=O)c2ccc(F)cc2)sc2c1CCC(CC)C2` (centres undefined), for which the survival was 9% (active). For the compound `Cc1cc(N2CCN(c3cccc(C)c3C)CC2)n2nc(C)c(-c3ccc(Cl)cc3)c2n1`, the survival is 87% (inactive). Regarding `CCC(=O)Oc1c(Sc2ccc(C)cc2)c(C)nn1-c1ccccc1`, the survival was 71% (inactive). With `O=C(Nc1ccc(N2CCN(C(=O)c3ccco3)CC2)cc1)c1ccccc1` the figure was 93% (inactive); with `Cc1cc(-c2ccc(C)c(S(=O)(=O)NCCc3ccc(S(N)(=O)=O)cc3)c2)on1`, 92% (inactive); with `CCC(Cn1nnc2ccccc2c1=O)NC(=O)Nc1cccc(C)c1C` (centres undefined), 55% (inactive). With `CCCCS(=O)(=O)c1nc(-c2ccc(Br)cc2)cc(-c2ccccc2)c1C#N` the figure was 119% (inactive); with `Cc1cc(NC(=O)c2cc(-c3cccc(Cl)c3)on2)nn1Cc1ccc(Cl)cc1`, 43% (active); with `CCOc1ccc(-n2c(SCC(=O)NC3CCCC3)nnc2-c2ccoc2C)cc1`, 92% (inactive). Consider `CCOc1ccc(CCNC(=O)CCSCc2cccc(Cl)c2)cc1OCC`, for which the survival is 81% (inactive).

With `O=C(CNCCCN1CCOCC1)Nc1ccc(OC(F)(F)F)cc1`, the survival is 99% (inactive). Then `Fc1ccc(C2=CC(c3ccc(F)cc3)n3c(nc4ccccc43)N2)cc1` (centres undefined), with 87% (inactive); and `COc1cccc(-n2c(-c3cccc(F)c3)nc3c(cnn3-c3ccc(C)cc3)c2=O)c1`, with 76% (inactive); and `Cc1ccc(S(=O)(=O)Cc2nc(-c3ccc(C(=O)NCCCOC(C)C)cc3)oc2C)cc1`, with 72% (inactive). `NC(=O)CN(c1ccccc1)C1SC(=O)NC1=O` (centres undefined): the survival was 76% (inactive).

As for `CC(C)CN(CCCNC(=O)c1cc(-c2ccc(Br)s2)nc2ccccc12)CC(C)C`, the survival was 91% (inactive). On to `CCn1ccc2c(OCC(=O)Nc3ccc(C(C)=O)cc3)cccc2c1=O`, for which the survival was 66% (inactive).

As for `Cc1ccc(Nc2nc3ccc(C(=O)c4ccccc4)cc3n3c(C)nnc23)c(C)c1`, the survival was 105% (inactive). For `O=c1oc(-c2cccc3ncccc23)nn1Cc1ccccc1F`, the survival was 102% (inactive). Then `COc1ccc(NC(=O)c2sc3nc(C)c(C(=O)Nc4ccc(C)cc4C)c(-c4ccc(C)o4)c3c2N)cc1`, with 51% (inactive); and `COc1ccc(Nc2cc(C(=O)NCc3ccccc3OC)c3ccccc3n2)cc1`, with -5% (active). Consider `Cc1ccc(NC(=O)CCS(=O)(=O)c2ccc3nc(C)sc3c2)cc1`, for which the survival is 34% (active). Consider `CS(=O)(=O)c1ccc(-c2nnc(NC(=O)c3ccc4c(c3)OCCO4)o2)cc1`, for which the survival was 60% (inactive). Then `Cn1c(=O)n(C)c2cc(NS(=O)(=O)c3ccccc3)c(NCc3ccccc3)cc21`, with 68% (inactive); and `O=C(/C=C/c1cn(CC(O)CN2CCc3ccccc32)c2ccccc12)c1ccc(Br)cc1` (centres undefined), with 68% (inactive); and `CCc1ccccc1NC(=O)C(=O)NCC(c1cccnc1)N1CCc2ccccc21` (centres undefined), with 58% (inactive). `COC(=O)c1c(-c2cccs2)csc1NC(=O)c1ccc(C(C)C)cc1`: the survival was 73% (inactive). As to `Cc1ccc(-c2ccc(=O)n(CC(=O)NCCc3ccccc3)n2)cc1`, the survival is 57% (inactive). With `COC(=O)c1ccc(NS(=O)(=O)c2ccc3[nH]c4c(c3c2)CCCC4)cc1` the figure was 6% (active). For `CCc1ccccc1NC(=O)Cn1nc(-c2cc(C)ccc2C)c2c(c1=O)CCCC2`, the survival is 41% (active). Then `Cc1ccccc1OCCSc1nc(C)c(Cc2ccccc2)c(=O)[nH]1`, with 97% (inactive).

As for `COc1ccc(N2CCN(C(=O)CSc3c4c(nc5ccc(Cl)cc35)CCCC4)CC2)cc1`, the survival was 35% (active). With `CC(=O)c1ccc(NC(=O)Cn2cc(S(=O)(=O)Cc3ccccc3Cl)c3ccccc32)cc1` the figure was 74% (inactive); with `Cc1ccc(CNC(=O)CSc2nc(=O)[nH]c3c2CCCC3)cc1`, 76% (inactive); with `CC1=Nc2cc(C(=O)N3CCC(C)CC3)ccc2Sc2ccc(Cl)cc21`, 90% (inactive). In the case of `CCOC(=O)c1c(NC(=O)C2c3ccccc3Oc3ccccc32)sc(C)c1CC`, the survival is 24% (active). With `Cc1ccc(NC(=O)CSc2ccc(-c3ccccn3)nn2)cc1F`, the survival is 49% (inactive). With `O=C(Cn1cc(SCc2ccc(F)cc2)c2ccccc21)N1CCCCC1` the figure was 79% (inactive); with `CN1CC(=O)Nc2cc(C(=O)O)ccc21`, 87% (inactive); with `Cc1ccc(NC(=O)Cn2c(=O)oc3cc(S(=O)(=O)N4CCCCC4)ccc32)c(C)c1`, 81% (inactive). For `Cc1ccc(-c2nc3c(c(SCC(=O)Nc4ccccc4Cl)n2)Cc2c(CO)cnc(C)c2O3)cc1`, the survival was 46% (active). With `Cc1cccc(NC(=O)c2cccc(N3CCCS3(=O)=O)c2)c1` the figure was 78% (inactive).

Turning to `Cc1ccc(NC(=O)C(CC(C)C)N2Cc3ccccc3C2=O)cc1F` (centres undefined), the survival is -5% (active). `CCc1cccc(C)c1NC(=O)CN(C)S(=O)(=O)c1cccc2nsnc12`: the survival is 89% (inactive). Then `CC1CCCN(Cc2c(O)ccc3c(=O)c(-c4ccccc4Cl)c(C(F)(F)F)oc23)C1` (centres undefined), with 43% (active). With `CCNc1nc2c(c(=O)[nH]c(=O)n2C)n1CC(O)COc1ccc(Cl)cc1Cl` (centres undefined) the figure was 180% (inactive); with `CC(C)CCNC(=O)c1ccc2c(c1)N(Cc1cccc(Cl)c1)C(=O)c1ccccc1S2`, 83% (inactive).

Take `COc1ccc(NC(=O)CCn2c(=O)c3cccn3c3cccnc32)cc1Cl`: the survival was 85% (inactive). Consider `CCNC(=O)CC1C(=O)N(c2ccc(F)cc2)C(=O)N1CCOC` (centres undefined), for which the survival was 84% (inactive). Take `Cc1ccc(C)c(NC(=O)Cn2c(=O)n(CCC(C)C)c(=O)c3cccnc32)c1`: the survival is 76% (inactive). With `N#CN=C(N)CSc1nc(-c2ccccc2)cc(-c2ccccc2)c1C#N`, the survival is 56% (inactive). With `O=C(Nc1cc(-c2nc3ccccc3o2)ccc1Cl)c1cccc2c(Cl)cccc12` the figure was 56% (inactive); with `Cc1ccc(Cl)cc1NC(=O)Nc1cccc(OCc2cc(=O)n3ccccc3n2)c1`, 72% (inactive); with `CN(C)c1ccc(CNC(=O)c2ccc(NC(=O)c3nsc4ccccc34)cc2)cc1`, 84% (inactive).

Regarding `COc1ccc(CN(C(=O)Nc2cccc(Cl)c2)c2ccccn2)cc1OC`, the survival was 92% (inactive). Take `CCOC(=O)C1CCN(C(=O)c2ccc3c(c2)sc2nc(-c4ccc(OC)cc4)cn23)CC1`: the survival was 78% (inactive). As for `CN1CCN(C(=O)C2CCN(S(C)(=O)=O)CC2)CC1`, the survival was 83% (inactive). Then `COc1ccccc1NC(=O)CSc1oc(-c2ccccc2)nc1S(=O)(=O)c1ccc(C)cc1`, with 158% (inactive); and `COc1cccc(-c2cnc(NCc3ccccc3Cl)n2C)c1`, with 51% (inactive); and `COc1ccc(C2=NC3(CCCCCC3)N(CC(=O)Nc3cccc(Cl)c3)C2=O)cc1`, with 68% (inactive).

`Cn1c(=O)[nH]c(=O)c2c1nc(CN1CCN(c3ccccc3F)CC1)n2Cc1ccc(F)cc1`: the survival was 122% (inactive). Then `COc1ccccc1NC(=O)c1cc(C2CC2)nc2c1c(C)nn2-c1ccc(C)cc1`, with 98% (inactive); and `CCc1ccc(-c2nc(CSCC(=O)NCc3ccccc3OC)c(C)o2)cc1`, with 62% (inactive); and `Cc1ccccc1NC(=O)c1nc(S(C)(=O)=O)ncc1N(Cc1ccco1)Cc1sccc1C`, with 43% (active). With `COc1ccc(-c2csc(N)n2)cc1C` the figure was 97% (inactive). For the compound `Cc1ccc(O)c(-c2n[nH]c3c2C(c2ccccc2F)N(Cc2ccco2)C3=O)c1` (centres undefined), the survival is 8% (active). With `CCOC(=O)c1ccccc1NC(=O)COc1cc(=O)n(CC)c2ccccc12` the figure was 53% (inactive); with `COC(=O)c1ccc(Cl)cc1NC(=O)N1CCC(CN2CCCC2)CC1`, 84% (inactive). Then `Cc1ccc(CSC2=Nc3ccccc3C3=NC(CCC(=O)N4CCN(c5ccccc5)CC4)C(=O)N23)cc1` (centres undefined), with 85% (inactive); and `C/C=C/C(=O)Nc1ccc(Cl)c(Cl)c1`, with 70% (inactive).

`Cc1ccc(Nc2cc(C(=O)NC3CCCC3)c3ccccc3n2)c(C)c1`: the survival was 77% (inactive). Then `Cc1cccc(-c2noc(CN(C(=O)COc3ccc(C(C)C)cc3)C(C)C)n2)c1`, with 11% (active); and `COc1ccc(S(=O)(=O)NCC(c2ccc(N(C)C)cc2)N2CCc3ccccc32)cc1` (centres undefined), with 78% (inactive); and `Cc1ccc(C2C=C(c3ccccc3)Nc3nc(NS(=O)(=O)c4ccccc4)nn32)cc1` (centres undefined), with 68% (inactive). Then `COc1ccc(CNC(=O)CCc2c(C)nc3c(c(C)nn3-c3ccccc3)c2C)cc1`, with 78% (inactive); and `CCOC(=O)Nc1cccc(C(=O)O)c1`, with 71% (inactive). Turning to `CCOc1ccc(NC(=O)CN2CCSc3ccc(S(=O)(=O)N4CCCC4)cc32)cc1`, the survival was 76% (inactive). Take `CCOC(=O)c1c(S(=O)(=O)NCC(=O)Nc2ccc(C)c(N(C)C)c2)c(C)n(C)c1C`: the survival was 79% (inactive). Then `CCOc1ccc(N2CC(c3nc4ccccc4n3CCOc3ccc(OC)cc3)CC2=O)cc1` (centres undefined), with 47% (active). Consider `CCCCOc1ccc(CNC(=O)c2ccc3c(c2)N(C)C(=O)C2CCCCN32)cc1` (centres undefined), for which the survival is 74% (inactive). Then `COC(=O)c1ccccc1NC(=O)c1ccc2c(c1)CCN2S(C)(=O)=O`, with 94% (inactive). Take `COc1ccc(OCCCn2c(C3CC(=O)N(c4ccc(F)cc4)C3)nc3ccccc32)cc1` (centres undefined): the survival is 66% (inactive). With `COc1ccc2c(CNCCc3ccco3)c(C(=O)O)n(Cc3ccccc3)c2c1` the figure was 101% (inactive).
